Experimental data from the supplement of paper PMC11732987, “Enantioselective OTUD7B fragment discovery through chemoproteomics screening and high-throughput optimisation” (Communications Chemistry, 2025).

Columns and labels:
Test in all cases: log2 ratio of Biotin-Ahx-Ub-VS probe labelling (fragment/DMSO); higher = less target engagement (more negative = stronger competition), active = hit call of the paper (q ≤ 0.05, log2 ratio ≤ -1)
Details in all cases: compound concentration: 200 uM; treatment time: 3 h
USP19 = target: T1, USP19 (UniProt O94966)
T1 sequence (whole entry): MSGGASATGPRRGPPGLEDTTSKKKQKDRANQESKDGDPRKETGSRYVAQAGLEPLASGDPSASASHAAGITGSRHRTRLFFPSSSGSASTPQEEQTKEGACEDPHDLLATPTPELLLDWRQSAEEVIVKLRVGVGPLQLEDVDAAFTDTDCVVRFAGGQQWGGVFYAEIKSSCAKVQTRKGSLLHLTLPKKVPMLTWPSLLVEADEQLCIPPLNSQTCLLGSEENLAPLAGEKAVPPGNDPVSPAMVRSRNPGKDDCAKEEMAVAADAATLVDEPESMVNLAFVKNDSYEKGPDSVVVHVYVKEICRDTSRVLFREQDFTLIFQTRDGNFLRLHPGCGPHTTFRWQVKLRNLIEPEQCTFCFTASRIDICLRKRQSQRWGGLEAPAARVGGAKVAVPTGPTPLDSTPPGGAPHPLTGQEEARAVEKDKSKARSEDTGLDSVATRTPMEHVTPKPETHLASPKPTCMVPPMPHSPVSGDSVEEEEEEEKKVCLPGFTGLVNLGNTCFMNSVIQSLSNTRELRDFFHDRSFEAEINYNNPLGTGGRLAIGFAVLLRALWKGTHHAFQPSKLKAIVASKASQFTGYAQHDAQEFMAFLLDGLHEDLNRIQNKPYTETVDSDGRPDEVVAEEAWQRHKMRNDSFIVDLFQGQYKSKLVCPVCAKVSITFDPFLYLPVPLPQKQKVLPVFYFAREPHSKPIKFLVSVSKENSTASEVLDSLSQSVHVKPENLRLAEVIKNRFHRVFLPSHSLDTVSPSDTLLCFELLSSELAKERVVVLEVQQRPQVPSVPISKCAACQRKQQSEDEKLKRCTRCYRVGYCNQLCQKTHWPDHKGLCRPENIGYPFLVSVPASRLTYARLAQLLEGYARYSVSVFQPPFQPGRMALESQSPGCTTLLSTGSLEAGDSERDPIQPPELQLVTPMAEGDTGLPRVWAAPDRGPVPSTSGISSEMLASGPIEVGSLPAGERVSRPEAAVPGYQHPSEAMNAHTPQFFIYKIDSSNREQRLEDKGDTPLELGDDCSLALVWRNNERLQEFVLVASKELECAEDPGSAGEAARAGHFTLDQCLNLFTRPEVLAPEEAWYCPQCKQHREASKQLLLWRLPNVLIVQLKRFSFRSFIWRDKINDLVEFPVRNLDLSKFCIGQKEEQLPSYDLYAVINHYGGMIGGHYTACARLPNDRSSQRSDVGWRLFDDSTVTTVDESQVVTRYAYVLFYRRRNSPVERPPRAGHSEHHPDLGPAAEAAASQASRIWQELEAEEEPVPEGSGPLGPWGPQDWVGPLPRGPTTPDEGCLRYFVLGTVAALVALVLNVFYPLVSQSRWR
Outline: (§1)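 Each value is an average log2 ratio of fragment to vehicle, tested by unpaired t-test. The underlying Spectronaut label-free quantities were global-median-normalised, and only proteins with ≥2 unique peptides were included. Triplicate HEK293T lysate samples (495 µg) were exposed to fragment at 200 µM or vehicle for 3 h, then to Biotin-Ahx-Ub-VS at 0.5 µM final for 1 h, before NeutrAvidin enrichment of labelled DUBs, LysC and trypsin digestion, and diaPASEF LC-MS/MS.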

USP22 = target: T2, USP22 (UniProt Q9UPT9)
T2 sequence (whole entry): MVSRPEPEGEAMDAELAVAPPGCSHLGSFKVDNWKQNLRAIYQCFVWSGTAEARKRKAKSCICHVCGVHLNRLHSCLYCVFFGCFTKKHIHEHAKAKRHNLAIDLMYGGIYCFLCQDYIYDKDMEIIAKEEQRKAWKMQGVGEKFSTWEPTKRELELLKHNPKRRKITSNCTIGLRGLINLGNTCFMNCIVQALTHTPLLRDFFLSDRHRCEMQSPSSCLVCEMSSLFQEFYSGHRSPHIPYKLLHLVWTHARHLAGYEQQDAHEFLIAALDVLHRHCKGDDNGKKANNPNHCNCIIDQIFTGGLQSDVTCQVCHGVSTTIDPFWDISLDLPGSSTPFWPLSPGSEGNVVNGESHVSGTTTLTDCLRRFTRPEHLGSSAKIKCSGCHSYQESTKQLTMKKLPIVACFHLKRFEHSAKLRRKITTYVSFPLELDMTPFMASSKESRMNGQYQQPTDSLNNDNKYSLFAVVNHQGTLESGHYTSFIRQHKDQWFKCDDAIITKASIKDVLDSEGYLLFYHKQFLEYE
Outline: as §1

USP24 = USP24 (UniProt Q9UPU5)
Outline: as §1

USP25 = target: T3, USP25 (UniProt Q9UHP3)
T3 sequence (whole entry): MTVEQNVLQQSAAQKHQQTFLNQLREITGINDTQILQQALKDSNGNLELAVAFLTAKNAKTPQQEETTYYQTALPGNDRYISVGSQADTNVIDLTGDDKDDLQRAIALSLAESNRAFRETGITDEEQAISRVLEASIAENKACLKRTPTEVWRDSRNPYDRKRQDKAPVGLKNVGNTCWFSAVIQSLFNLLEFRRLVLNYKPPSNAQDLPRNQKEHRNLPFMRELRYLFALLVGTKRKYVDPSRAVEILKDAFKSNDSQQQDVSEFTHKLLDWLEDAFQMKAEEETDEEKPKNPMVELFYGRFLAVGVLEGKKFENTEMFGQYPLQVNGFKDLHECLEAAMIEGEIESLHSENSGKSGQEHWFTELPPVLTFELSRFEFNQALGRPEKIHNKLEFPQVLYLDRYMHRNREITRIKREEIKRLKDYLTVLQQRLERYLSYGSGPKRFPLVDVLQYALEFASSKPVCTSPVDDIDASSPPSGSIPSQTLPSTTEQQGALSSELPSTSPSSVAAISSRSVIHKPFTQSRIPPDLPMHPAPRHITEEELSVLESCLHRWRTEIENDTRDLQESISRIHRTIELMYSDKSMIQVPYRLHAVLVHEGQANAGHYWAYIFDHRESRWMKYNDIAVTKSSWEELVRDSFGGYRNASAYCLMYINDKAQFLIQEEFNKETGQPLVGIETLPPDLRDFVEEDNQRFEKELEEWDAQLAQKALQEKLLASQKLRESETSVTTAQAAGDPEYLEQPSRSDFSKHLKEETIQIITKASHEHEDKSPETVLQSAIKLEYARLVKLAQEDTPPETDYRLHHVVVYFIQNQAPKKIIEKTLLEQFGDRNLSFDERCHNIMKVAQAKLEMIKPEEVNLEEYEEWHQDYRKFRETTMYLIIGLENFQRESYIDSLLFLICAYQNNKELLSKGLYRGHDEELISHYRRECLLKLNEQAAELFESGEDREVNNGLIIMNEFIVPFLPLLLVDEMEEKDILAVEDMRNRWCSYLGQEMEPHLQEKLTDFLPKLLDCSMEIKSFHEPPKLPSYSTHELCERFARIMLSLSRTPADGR
Outline: as §1

USP28 = target: T4, USP28 (UniProt Q96RU2)
T4 sequence (whole entry): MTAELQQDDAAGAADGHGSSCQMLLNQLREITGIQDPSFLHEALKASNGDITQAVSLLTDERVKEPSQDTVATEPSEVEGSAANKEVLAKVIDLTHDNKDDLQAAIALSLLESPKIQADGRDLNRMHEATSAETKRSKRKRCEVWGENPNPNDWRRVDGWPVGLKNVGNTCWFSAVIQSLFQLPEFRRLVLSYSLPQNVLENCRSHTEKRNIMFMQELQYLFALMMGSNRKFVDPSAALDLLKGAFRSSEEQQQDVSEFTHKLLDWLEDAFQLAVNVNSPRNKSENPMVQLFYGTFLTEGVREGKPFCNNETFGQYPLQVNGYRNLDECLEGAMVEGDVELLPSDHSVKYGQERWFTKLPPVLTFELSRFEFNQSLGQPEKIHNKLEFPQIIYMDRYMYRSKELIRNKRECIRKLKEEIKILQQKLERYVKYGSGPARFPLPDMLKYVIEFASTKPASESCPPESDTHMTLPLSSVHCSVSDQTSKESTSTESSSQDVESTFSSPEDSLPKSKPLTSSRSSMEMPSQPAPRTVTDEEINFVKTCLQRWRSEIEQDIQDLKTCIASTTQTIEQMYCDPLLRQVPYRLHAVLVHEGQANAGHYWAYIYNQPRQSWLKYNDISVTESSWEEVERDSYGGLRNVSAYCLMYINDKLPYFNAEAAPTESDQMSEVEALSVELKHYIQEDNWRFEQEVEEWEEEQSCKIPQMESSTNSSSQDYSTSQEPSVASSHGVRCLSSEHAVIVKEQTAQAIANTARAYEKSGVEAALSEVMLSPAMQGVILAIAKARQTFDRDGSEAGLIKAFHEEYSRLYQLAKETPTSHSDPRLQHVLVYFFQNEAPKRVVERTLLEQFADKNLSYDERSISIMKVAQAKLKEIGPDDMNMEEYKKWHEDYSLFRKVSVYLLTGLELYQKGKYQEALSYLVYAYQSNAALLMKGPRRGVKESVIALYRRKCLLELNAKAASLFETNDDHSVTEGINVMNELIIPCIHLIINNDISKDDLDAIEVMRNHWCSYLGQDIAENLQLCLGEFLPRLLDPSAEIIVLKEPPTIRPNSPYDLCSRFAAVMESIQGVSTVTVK
Outline: as §1

Measured: log2 ratio of Biotin-Ahx-Ub-VS probe labelling

Sequence of USP24 (Q9UPU5 whole entry): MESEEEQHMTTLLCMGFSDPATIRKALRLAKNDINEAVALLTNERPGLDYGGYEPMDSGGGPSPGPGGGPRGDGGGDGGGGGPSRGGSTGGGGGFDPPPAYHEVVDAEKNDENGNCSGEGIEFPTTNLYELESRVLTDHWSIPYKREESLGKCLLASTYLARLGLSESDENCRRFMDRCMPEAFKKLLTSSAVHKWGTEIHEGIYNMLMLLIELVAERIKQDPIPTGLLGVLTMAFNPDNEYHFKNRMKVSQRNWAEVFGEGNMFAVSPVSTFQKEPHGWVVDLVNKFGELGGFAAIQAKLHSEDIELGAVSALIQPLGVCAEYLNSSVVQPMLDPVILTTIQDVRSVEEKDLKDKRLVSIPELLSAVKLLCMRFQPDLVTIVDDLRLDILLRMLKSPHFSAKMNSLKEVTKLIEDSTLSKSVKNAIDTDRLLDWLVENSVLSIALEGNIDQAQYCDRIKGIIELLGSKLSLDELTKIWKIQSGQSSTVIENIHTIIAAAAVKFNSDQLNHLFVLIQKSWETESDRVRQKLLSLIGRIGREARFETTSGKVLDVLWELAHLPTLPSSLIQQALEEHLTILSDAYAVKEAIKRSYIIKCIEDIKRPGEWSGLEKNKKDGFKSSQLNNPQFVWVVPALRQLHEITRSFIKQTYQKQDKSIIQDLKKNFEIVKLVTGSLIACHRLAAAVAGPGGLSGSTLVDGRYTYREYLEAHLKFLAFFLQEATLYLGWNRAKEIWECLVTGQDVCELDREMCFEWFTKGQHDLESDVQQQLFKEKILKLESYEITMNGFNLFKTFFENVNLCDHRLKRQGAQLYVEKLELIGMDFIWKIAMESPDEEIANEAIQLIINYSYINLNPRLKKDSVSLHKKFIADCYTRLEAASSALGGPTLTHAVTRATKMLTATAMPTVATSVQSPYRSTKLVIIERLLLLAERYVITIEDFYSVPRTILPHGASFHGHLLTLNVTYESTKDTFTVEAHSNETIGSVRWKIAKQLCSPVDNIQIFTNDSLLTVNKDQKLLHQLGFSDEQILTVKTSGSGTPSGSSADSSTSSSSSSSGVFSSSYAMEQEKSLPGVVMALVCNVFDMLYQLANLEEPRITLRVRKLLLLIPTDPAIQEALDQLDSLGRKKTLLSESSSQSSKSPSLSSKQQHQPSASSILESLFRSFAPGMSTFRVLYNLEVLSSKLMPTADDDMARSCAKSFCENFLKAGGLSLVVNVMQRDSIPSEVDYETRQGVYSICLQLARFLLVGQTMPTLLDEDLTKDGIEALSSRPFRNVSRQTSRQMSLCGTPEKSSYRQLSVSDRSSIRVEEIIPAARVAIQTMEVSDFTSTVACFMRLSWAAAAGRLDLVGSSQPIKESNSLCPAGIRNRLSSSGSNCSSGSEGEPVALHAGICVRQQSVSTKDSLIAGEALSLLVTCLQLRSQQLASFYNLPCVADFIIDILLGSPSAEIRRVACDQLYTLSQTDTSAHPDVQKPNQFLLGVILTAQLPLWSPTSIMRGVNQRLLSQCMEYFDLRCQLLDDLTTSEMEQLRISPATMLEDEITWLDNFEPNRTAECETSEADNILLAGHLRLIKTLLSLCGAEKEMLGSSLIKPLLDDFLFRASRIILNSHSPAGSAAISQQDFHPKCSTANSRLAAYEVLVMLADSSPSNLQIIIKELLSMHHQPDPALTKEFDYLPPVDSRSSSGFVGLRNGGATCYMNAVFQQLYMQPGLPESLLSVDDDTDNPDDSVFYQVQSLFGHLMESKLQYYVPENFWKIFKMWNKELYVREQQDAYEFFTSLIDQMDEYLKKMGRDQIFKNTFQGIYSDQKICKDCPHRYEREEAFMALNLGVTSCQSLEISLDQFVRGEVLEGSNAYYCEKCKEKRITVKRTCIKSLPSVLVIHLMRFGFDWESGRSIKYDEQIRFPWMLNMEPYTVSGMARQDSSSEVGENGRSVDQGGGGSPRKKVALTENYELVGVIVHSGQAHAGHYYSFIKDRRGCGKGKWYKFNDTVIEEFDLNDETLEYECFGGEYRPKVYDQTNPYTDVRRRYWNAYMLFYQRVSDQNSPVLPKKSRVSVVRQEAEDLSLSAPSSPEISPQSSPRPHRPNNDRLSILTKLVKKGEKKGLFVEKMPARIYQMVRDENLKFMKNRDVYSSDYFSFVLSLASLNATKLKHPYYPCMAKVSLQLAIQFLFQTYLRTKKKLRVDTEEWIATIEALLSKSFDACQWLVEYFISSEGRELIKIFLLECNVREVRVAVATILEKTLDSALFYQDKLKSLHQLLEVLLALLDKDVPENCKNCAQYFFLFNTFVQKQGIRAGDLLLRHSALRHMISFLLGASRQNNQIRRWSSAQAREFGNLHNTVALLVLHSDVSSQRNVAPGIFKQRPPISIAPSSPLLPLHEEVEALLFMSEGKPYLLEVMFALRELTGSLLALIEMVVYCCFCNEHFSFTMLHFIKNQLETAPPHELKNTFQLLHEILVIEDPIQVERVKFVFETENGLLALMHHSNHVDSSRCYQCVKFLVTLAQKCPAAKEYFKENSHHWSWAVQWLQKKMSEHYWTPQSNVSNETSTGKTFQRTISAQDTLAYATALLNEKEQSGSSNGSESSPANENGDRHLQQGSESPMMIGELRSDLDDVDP

Cl.Cn1ncc2c1CCCC2NC(=O)CCl (stereo not given)
inactive: USP19 -0.297 | USP22 0.202 | USP24 -0.29 | USP25 -0.289 | USP28 -0.57
